Compound activity (PubChem BioAssay)
PLK1 PBD inh – qHTS for Inhibitors of PLK1-PDB (polo-like kinase 1 - polo-box domain): Primary Screen; Serine/threonine-protein kinase PLK1 (Homo sapiens), P53350; Plk1 PBD binding of FITC phosphopeptide, fluorescence polarization; Potency, µM, without a hit: max response, negative = inhibition, usual class: inhibitors; hit rate 2.8% among 360,000; further: series mostly up to about 57 µM; on the % scale 0 is the no-effect control and ±100 the full control effect; nearly all actives have a fitted effect of over 65% in size
BAZ2B inh – qHTS Assay for Inhibitors of BAZ2B; AlphaScreen BAZ2B-H3K14Ac peptide displacement; Bromodomain adjacent to zinc finger domain protein 2B (Homo sapiens), Q9UIF8; hit rate 4.4% among 360,000; Potency, µM (series often up to 114 µM), inactives show top-dose activity change, negative = inhibition, hits mostly inhibitors; further: on the % scale 0 is the no-effect control and ±100 the full control effect; nearly all actives have a fitted effect of over 60% in size
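Multi-concentration screen (max 110 uM) measuring displacement of acetylated histone H3 peptide from BAZ2B by AlphaScreen, using 50 nM protein, 50 nM peptide and 10 ug/mL streptavidin donor plus Ni-chelate acceptor beads.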
G9a inh – qHTS Assay for Inhibitors of Histone Lysine Methyltransferase G9a; Histone-lysine N-methyltransferase EHMT2 (Homo sapiens), Q96KQ7; G9a H3K9 monomethylation, AlphaScreen, 2 h; Potency, µM (highest dose often 102 µM), for the others: at the top dose activity, negative = inhibition, actives largely listed as inhibitors; hit rate 8.8% among 350,000; AID 504332, 2011; further: on the % scale 0 is the no-effect control and ±100 the full control effect; nearly all actives have a fitted effect of over 75% in size
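G9a (20 nM) preincubated 15 min RT with compounds, then 500 nM biotinylated H3K9 peptide and 20 uM SAM added; 2 h RT reaction. Monomethyl-H3K9 product detected by AlphaScreen with anti-H3K9me1 antibody, streptavidin donor and anti-rabbit IgG acceptor beads.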
Sfp inh – qHTS Assay for Inhibitors of Bacillus subtilis Sfp phosphopantetheinyl transferase (PPTase) | Potency, µM, for inactives: largest response in the series, negative = inhibition, usual class: inhibitors | Biochemical Sfp PPTase activity, qHTS | hit rate 3.5% among 310,000 | 4'-phosphopantetheinyl transferase ffp (Bacillus subtilis), Q9F4F7 | AID 1490, 2009;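 further: the enzyme is Sfp with the accession as filed and its product quenches rhodamine fluorescence; 0% = enzyme reaction without inhibitor and -100% = no enzyme wells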
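Step 1, compound plus 15 nM Sfp-PPTase, 15 min, room temperature. Step 2, add rhodamine-CoA (5 uM) and BHQ-2-YbbR (12.5 uM). Step 3, read 525/598 nm fluorescence at 0 and 30 min.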
HP1b chromo inh – HTS for Inhibitors of HP1-beta Chromodomain Interactions with Methylated Histone Tails; Potency, µM (top dose mostly 114 µM), without a hit: top-dose activity change, negative = inhibition, most hits filed as inhibitors; AlphaScreen HP1-beta / biotin-H3K9me3 peptide binding; hit rate 0.56% among 390,000; AID 540317, 2011; further: nearly all actives have a fitted effect of over 70% in size
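HP1-beta protein (50 nM final) preincubated 30 min at room temperature with biotinylated H3(1-18)K9me3 peptide (50 nM) in PBS pH 7.4, 0.01% Tween-20, then compound added for 30 min. AlphaScreen streptavidin donor/nickel chelate acceptor beads (10 ug/mL final), 30 min dark, luminescence read.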
JMJD2A Tudor – qHTS Assay for Inhibitors of JMJD2A-Tudor Domain; AlphaScreen JMJD2A-Tudor / H3K4me3 peptide binding; hit rate 4.4% among 390,000; Potency, µM (top dose mostly 114 µM), for the others: at the highest dose activity change, negative = inhibition, actives largely listed as inhibitors; Lysine-specific demethylase 4A (Homo sapiens), O75164; further: on the % scale 0 is the no-effect control and ±100 the full control effect; nearly all actives have a fitted effect of over 50% in size
Starred values were filed as active, the others as inactive; ? = inconclusive; / = no result given; [ ] = another dose, or the depositor's remark. Rows were chosen to be rich in hits. Some 12% of all compounds tested hit in one or more screens of this group. The call rests on the fitted dose curve; in most records, active means well fitted curve in the direction sought with a large enough effect; inconclusive means small, poorly fitted or top-dose-only effect, or another doubt; inactive means no such curve, though single readings can be large; an effect the other way counts as inactive or inconclusive. Potency means the concentration at half of the fitted maximal effect.

SMILES	PLK1 PBD inh	BAZ2B inh	G9a inh	Sfp inh	HP1b chromo inh	JMJD2A Tudor
CCOC(=O)CC1=NN(c2ccccc2)C(=O)/C1=C\c1ccc(N(C)C)cc1	?	5.62µM*	4.47µM*	6.6%	?	10µM*
CCOc1ccc(N2CCc3c(C)nc(SC)nc32)cc1	-7.3%	-32.0%	-24.1%	9.9%	30.7%	-4.9%
CC1C=CCC2C(=O)N(c3cc(Cl)ccc3O)C(=O)C12 (stereo unspecified)	-9.7%	1.4%	?	17.6%	22.3%	-18.7%
COc1cc(C)ccc1OCc1cc(C(=O)N2CCCCCC2)no1	26.7µM*	24.0%	/	4.3%	28.8%	15.8µM*
O=C(N/N=C/c1ccc(-c2ccccc2)o1)c1ccccc1O	-13.1%	-7.4%	/	8.6%	38.0%	-24.6%
CC([NH2+][O-])C(C)(C)NO (stereo unspecified)	0.0%	?	17.8µM*	?	?	22.4µM*
CC(=O)NS(=O)(=O)c1ccc(NC(=O)CSc2ccc(Cl)cc2)cc1	?	-15.2%	-30.5%	10.1%	33.5%	-2.1%
Cc1cc(C(=O)O)ccc1-c1ccc(/C=C2\NC(=O)N(Cc3ccc(F)cc3)C2=O)o1	?	39.8µM*	28.2µM*	?	10.5%[57 µM]	?
CCOC(=O)C1=C(CS(=O)(=O)c2ccc(C)c(C)c2)NC(=O)NC1c1ccccc1OCC (stereo unspecified)	/	-20.4%	-30.7%[59 µM]	/	38.7%	?
N#Cc1cc(Sc2ccccn2)c([N+](=O)[O-])cc1C#N	-14.9%	-3.3%	8.9%	56.2µM*	24.4%	-4.1%
CN(C)c1cc[n+](CC(=O)c2ccc(-c3ccccc3)cc2)cc1	?	3.7%	-42.8%	?	33.8%	-29.9%
c1ccc2c(c1)OCC(c1nn3c(Cn4nnc5ccccc54)nnc3s1)O2 (stereo unspecified)	23.8µM*	50.1µM*	5.01µM*	2.51µM*	?	?
COc1cc(/C=C2\SC(=O)N(CC(=O)Nc3cccc(C)c3)C2=O)cc([N+](=O)[O-])c1O	9.47µM*	39.8µM*	14.1µM*	1.2%	28.2µM*	17.8µM*
COc1cccc(C(c2sc3nc(-c4ccco4)nn3c2O)N2CCN(c3ccccc3F)CC2)c1 (stereo unspecified)	/	?	?	/	-3.9%	?
Cc1cccc(Nc2nc(N)nc(CN3CCN(c4ccccc4F)CC3)n2)c1	-8.2%	/	/	/	-17.4%	44.7µM*
O=C(O)c1cnc2[nH]c3ccccc3n2c1=O	-14.1%	-35.0%	50.1µM*	13.0%	0.4%	?
Cn1cccc1C(=O)Nc1ccc(Cl)c(S(=O)(=O)N2CCCCC2)c1	-7.6%	/	/	/	-7.9%	?
Cc1cc(C(=O)CN2CCCC2)c(C)n1-c1ccc(Cl)cc1	-14.7%	-38.9%	50.1µM*	12.9%	4.8%	-32.8%
COC(=O)/C=C1\SC(=NC(=O)c2cccc(Cl)c2)NC1=O	?	?	3.5%[0.0925 µM]	44.7µM*	-5.6%	-23.1%
O=[N+]([O-])c1ccccc1COc1ccc(Cl)c2cccnc12	23.8µM*	2.2%	13.3%[2.33 µM]	8.6%	20.7%	-25.8%
COc1ccc(/C=N/NC(=S)Nc2c(C)n(C)n(-c3ccccc3)c2=O)cc1OC	-0.5%	-3.1%	/	44.7µM*	23.2%	-6.4%
COc1cccc(/C=C/C(=O)c2ccc(NC3=NCCCS3)cc2)c1	-7.7%	?	44.7µM*	-12.6%	-9.4%	?
CC(C)[C@H](O)C1=CCCCC1=O	/	/	/	2.2%	/	/
Cc1ccc(/C=C2\SC(=S)N(c3cccnc3)C2=O)cc1	-7.2%	?	-17.5%	-22.0%	14.8%	-23.9%
O=c1[nH]c(=S)[nH]cc1Oc1ccc(Cl)cc1	-15.1%	/	/	/	50.4%	?
SMILES	PLK1 PBD inh	BAZ2B inh	G9a inh	Sfp inh	HP1b chromo inh	JMJD2A Tudor
COc1cc(/C=C2\C(=N)N3N=C(S(C)(=O)=O)SC3=NC2=O)cc(OC)c1OCCOc1cccc(C)c1	29.9µM*	?	?	-5.4%	-15.3%	?
O=C1NC(=O)C(=Cc2ccccc2)N1	0.9%	/	/	/	35.0%	-12.4%
COc1ccc(C2(C(=O)NCCc3ccccc3)CCCC2)cc1OC	-2.2%	13.9%	8.9%[2.33 µM]	7.7%	30.5%	-6.2%
CN(C)c1oc(-c2ccc(Cl)cc2)nc1S(=O)(=O)c1ccccc1	-19.7%	?	-18.0%[59 µM]	-17.4%	?	79.4µM*
CCCCCn1c(=N)c(S(=O)(=O)c2ccc(C)cc2)cc2c(=O)n3cc(C)ccc3nc21	/	4.5%	-1.0%[59 µM]	/	40.7%	19.0%
O=C(CN1CCN(c2ccc(O)cc2)CC1)NCC(=O)Nc1ccc(F)c(F)c1F	3.9%	-1.9%	?	/	?	44.7µM*
Cc1c(OC(C)C(=O)NCC2CCC(C(=O)O)CC2)ccc2c(-c3ccccc3)cc(=O)oc12 (stereo unspecified)	-18.6%	?	/	-4.9%	17.0%	-22.4%
COc1ccc(-c2nnc(SC)nc2-c2ccc(OC)c([N+](=O)[O-])c2)cc1[N+](=O)[O-]	-20.3%	/	/	/	?	2.51µM*
O=C(NNc1ccccc1[N+](=O)[O-])NC1CCCCC1	-18.9%	-19.4%	50.1µM*	-13.7%	19.7%	-9.4%
C(=N\Nc1ccc(-n2ccnc2)nn1)/c1ccccc1	0.4%	?	-2.7%[59 µM]	89.1µM*	33.8%	-4.7%
CC(C)CNC(=O)[C@H]1N2C(=O)c3ccccc3C2SC1(C)C (stereo partly specified)	-7.7%	-2.5%	5.0%	-1.5%	42.5%	-11.8%
O=C(O)c1ccc2c(c1)S(=O)(=O)c1cc(N3CCN(c4cnccn4)CC3)ccc1C2=O	-1.9%	/	/	/	/	/
CC(OC(=O)c1ccc([N+](=O)[O-])o1)C(=O)Nc1nc(-c2ccc(F)c(F)c2)cs1 (stereo unspecified)	-14.1%	?	28.2µM*	/	-19.3%	?
NC(=O)C1CCN(C(=O)C2c3ccccc3C(=O)N3CCc4ccccc4C23)CC1 (stereo unspecified)	-11.1%	?	79.4µM*	?	8.7%	-17.7%
Nc1nncn1C(=O)CCc1ccccc1	-11.2%	-10.4%	?	1.6%	30.5%	-11.1%
Fc1cccc(Cl)c1CNCc1cccnc1	4.4%	-2.7%	/	12.1%	22.0%	-6.9%
COc1ccc(OC)c(-c2nc(C(=O)NC3CCN(Cc4ccccc4)CC3)cc3c2[nH]c2ccccc23)c1	3.5%	?	-4.5%[12.7 µM]	0.7%	14.8%	?
